Assay outcomes from PubChem.
DPM-DC inhibit: S. pneumoniae DPM-DC inhibition. calls only at 10 µM. purified DPM-DC, PK/LDH coupled NADH fluorescence. AID 556. 0.49% of 65,000 active;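 active = the 320 compounds with the highest percent inhibition in the single-dose primary screen, excluding strongly autofluorescent ones, cut at about 32% in these data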;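 also: kinetic rate of NADH fluorescence loss reporting ADP formed by the decarboxylase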
Autofluor 339: intrinsic fluorescence of library compounds, ex339/em460 – biochemical, MLSMR library, data from DPM-DC assay, artefact control, profiling panel. AID 709. 5.5% of 65,000 active. fluorescence fold increase at 10 µM. compound autofluorescence, ex339/em460 nm, NADH buffer; active compounds read high; 1 = no-compound wells, NADH background;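 active = at 10 µM, mean starting fluorescence two-fold or more over control wells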;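 also: signal is the first read of a kinetic run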
A340 absorber: absorbance at 340 nm; compound absorbance at 340 nm, fold over control; fold change at 10 µM; 65,000 tested, under 10 active;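 active = at 10 µM dose, initial 340 nm absorbance at least 2 fold that of control wells; inactive = change under 2 fold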;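 also: initial absorbance extrapolated from kinetic A340 decline of NADH oxidation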
NADH coupling: inhibitors of enzymes used to reach an NAD/NADH endpoint | 0.02% of 65,000 active | coupled PK/LDH NADH assays, four targets | IC50, µM (top dose mostly 10 µM), without a hit: at the top dose inhibition;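 active = single-dose screening hits from any of four coupled enzyme assays that gave an IC50 when retested across doses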;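 also: the DPM-DC format reads NADH fluorescence rather than 340 nm absorbance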
MK inhibit: inhibitors of Streptococcus pneumoniae mevalonate kinase. purified MK, PK/LDH-coupled NADH absorbance 340 nm. inhibition, % at 10 µM. 0.48% of 65,000 active;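 active = ranked among the strongest by inhibition in the single 10 µM screen, a fixed top-ranked set picked for dose follow-up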
PMK inhibit: inhibitors of Streptococcus pneumoniae phosphomevalonate kinase | purified PMK, PK/LDH-coupled NADH absorbance 340 nm | 0.49% of 65,000 active | inhibition, % at 10 µM;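 active = top-ranked compounds by inhibition in the single 10 µM screen, taking a fixed number of the strongest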;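 also: 0% = full reaction with DMSO carrier and 100% = background rate without enzyme reaction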
Active calls of the source: *; i = inactive; · = no result given; + = active, no number. Sampled rows, rich in hits. Any-hit rate of the full collection: about 6.5%.

SMILES | DPM-DC inhibit | Autofluor 339 | A340 absorber | NADH coupling | MK inhibit | PMK inhibit
CSc1ccccc1NC(=O)c1cc(CC(C)C)on1 | i | 0.9 | 1 | 6% | 16 | 2
CCCCc1c(C)c2ccc(OC)c(/C(C)=N\O)c2oc1=O | i | 2.5* | 1.1 | 12% | · | 9
COc1ccc(-c2cn3cccnc3n2)cc1NC(=O)CC(C)C | · | 5.2* | 1.1 | 7% | 0 | 14
C[C@H]1C[C@@H]2[C@H]([C@@H](O)C[C@@]3(C)[C@H]2CC[C@]3(O)C(=O)CO)[C@@]2(C)C=CC(=O)C=C12 | i | 1.1 | 0.98 | 4% | 8 | 7
CN(C)S(=O)(=O)c1cccc(C(=O)N2CCc3ccccc32)c1 | i | 1.1 | 1 | 3% | 5 | 3
CCOC(=O)CSc1cc(=O)n(C)c2cc(Cl)ccc12 | + | 0.93 | 1 | 16% | 13 | 3
Cc1cc(C)n(-c2nc(-n3nc(C)cc3C)c3c4c(sc3n2)COC(C)(C)C4)n1 | i | 1.3 | 1.1 | 7% | 11 | 0
CC1CCCCC1NC(=O)CN1CCC(O)(c2ccc(F)cc2)CC1 (stereo unspecified) | i | 1.1 | 1 | 2% | 6 | 0
Cc1csc(NC(=O)C2CCCN(S(=O)(=O)c3ccc(Br)s3)C2)n1 (stereo unspecified) | i | 1.1 | 1 | 6% | 3 | 15
Nc1nnc(Cc2ccc(Cl)cc2)s1 | i | 0.99 | 0.98 | 3% | 9 | 1
CCOC(=O)c1nnn(-c2nonc2N)c1-c1ccc(OC)cc1 | i | 1.1 | 1 | 6% | 0 | 18
O=C1CC(N2CCC(O)(c3ccc(Cl)cc3)CC2)C(=O)N1Cc1ccc(N2CCCC2=O)cc1 (stereo unspecified) | i | 1.1 | 1.1 | 0% | 1 | 0
CCCN(CCC)c1nc(C)cc(C(C#N)c2nc3ccccc3o2)n1 (stereo unspecified) | i | 2.2* | 1 | 4% | 5 | 8
O=c1c2cc(N3CCOCC3)ccc2[nH]c(=S)n1CCCN1CCN(c2ccccc2F)CC1 | + | 3.5* | 1.1 | 19% | 3 | 11
N#Cc1c(N)oc(-c2ccc3c(c2)OCO3)c1-c1ccc2c(c1)OCO2 | · | 2.1* | 1.1 | 9% | 2 | 15
O=C(Cn1cnc2c(nnn2Cc2ccc(F)cc2)c1=O)NCC1CCCO1 (stereo unspecified) | i | 1.1 | 0.98 | 7% | 11 | 11
CC1(C)Cc2nc3sc4c(=O)[nH]cnc4c3cc2CS1 | + | 2.8* | 1.1 | 18% | 9 | 8
Cc1c(C)c2cc(Cl)c(O)c(CN3CCCCC3)c2oc1=O | · | 2.5* | 1 | 1% | 0 | 7
Cc1[nH]nc2c1-c1nc3ccccc3nc1C(C)(C)C2 | · | 3.9* | 1.1 | 10% | 9 | 10
CCCCCSc1nc2c(c(=O)[nH]c(=O)n2C)n1CCc1ccccc1 | i | 1.1 | 1.1 | 0% | 0 | 0
O=C(NCCc1c[nH]c2ccccc12)c1ccc(S(=O)(=O)NCc2ccco2)cc1 | i | 1.1 | 1 | 2% | 5 | 0
CCCCCC(C(=O)O)C(C)CC(=O)NC1CCCCC1 (stereo unspecified) | i | 1.1 | 0.99 | 5% | 10 | 6
COc1ccc(OC)c(CC(NC(C)=O)C(=O)NC2CCN(c3nc(C)cc(C)c3C#N)CC2)c1 (stereo unspecified) | i | 2.8* | 1 | 10% | 12 | 0
O=C(c1ccco1)N1CCN(S(=O)(=O)c2ccc(Oc3ccccc3)cc2)CC1 | i | 1 | 0.99 | 3% | 9 | 7
c1coc(C2Nc3ccccc3-c3nc4ccccc4n32)c1 (stereo unspecified) | · | 2.3* | 1.1 | 6% | 1 | 11
SMILES | DPM-DC inhibit | Autofluor 339 | A340 absorber | NADH coupling | MK inhibit | PMK inhibit
C=CCn1c(SCC(=O)c2ccc(NS(=O)(=O)c3ccccc3)cc2)nnc1-c1cccs1 | i | 1 | 1.1 | 2% | 5 | 0
CC(=O)CCc1c[nH]c2c(C(=O)O)cccc12 | i | 1.1 | 1 | 5% | 15 | 0
COc1cccc2[nH]c3c(N4CCC(C(N)=O)CC4)ncnc3c12 | · | 3.7* | 1.1 | 8% | 5 | 10
COc1ccccc1OCc1nc(C#N)c(N2CCC(C(N)=O)CC2)o1 | i | 1.1 | 1 | 5% | 7 | 9
CC(=O)N1CCc2cc(S(=O)(=O)NCCN3CCC(C)CC3)ccc21 | i | 1.1 | 1.1 | 4% | 0 | 12
CN(C)S(=O)(=O)c1ccc(/C(O)=C2/C(=O)C(=O)N(CCN3CCCCC3)C2c2cccnc2)cc1 (stereo unspecified) | i | 1 | 1.1 | 2% | 9 | 1
Cc1cccc(N2CCN(C(=O)n3ccnc3)CC2)c1C | i | 1.1 | 1 | 2% | 0 | 5
C=C(C)c1cccc(C(C)(C)NC(=O)Nc2ccc3[nH]c(=O)[nH]c3c2)c1 | i | 1.1 | 1 | 2% | 0 | 5
Cc1[nH]c(=O)[nH]c(=O)c1S(=O)(=O)N1CCCC1 | i | 1.1 | 1 | 3% | 10 | 0
COc1ccccc1NC(=O)c1ccccc1NS(=O)(=O)N1CCCC1 | i | 1.4 | 1.1 | 7% | 3 | 5
COCCCn1c(=N)c(C(=O)NCC2CCCO2)cc2c(=O)n3cccc(C)c3nc21 (stereo unspecified) | · | 2.9* | 1 | 3% | 11 | 11
COc1ccc(-c2cn3c(C)c(C(=O)NCc4ccc5c(c4)OCO5)sc3n2)cc1 | i | 1.1 | 1 | 8% | 0 | 24
Cc1oc(C(=O)O)cc1COc1ccc2c(C)cc(=O)oc2c1 | i | 2.1* | 1.1 | 5% | 1 | 1
CCCCn1c(NC(=O)CC)c(C#N)c2nc3ccccc3nc21 | · | 3* | 1 | 7% | 9 | 19
Cc1c2c(nc3c(C(=O)NC4CCCC4)cnn13)CCCC2 | · | 4.9* | 1 | 12% | 0 | 23
COCCN1C=C(C(=O)OC)C(c2ccc3c(c2)OCO3)C(C(=O)OC)=C1 | · | 2.1* | 1.1 | 6% | 5 | 7
COC(=O)c1cc(Cl)c(NS(=O)(=O)c2ccccc2)cc1OC | + | 1.9 | 1 | 15% | 0 | 11
COc1ccccc1N1CC(O)=C(c2nc3ccccc3c(=O)[nH]2)C1=N | i | 2.5* | 1 | 7% | 22 | 7
CCOc1ccccc1N(C(=O)c1snc(C(N)=O)c1N)C(C(=O)NC1CCCC1)c1ccco1 (stereo unspecified) | i | 2.4* | 1.1 | 14% | 5 | ·
COC(=O)C1=C(CSc2nc3ccccc3o2)NC(=O)NC1c1cc(C)ccc1C (stereo unspecified) | i | 1.2 | 1 | 3% | 7 | 3
Nc1ncc(Br)cc1S(=O)(=O)NCCC(=O)N1CCN(c2ncccn2)CC1 | i | 1.4 | 1 | 7% | 6 | 16
CCC(CC)C(=O)Nc1c2cnn(-c3ccccc3)c2nc(=O)n1-c1ccccc1 | i | 2.2* | 1 | 8% | 4 | 3
CC(C)OCCCn1c(=N)c(C(N)=S)cc2c(=O)n3ccccc3nc21 | i | 1.9 | 1.1 | 7% | 0 | 10
CCCn1c(=NC(=O)c2ccc3c(c2)OCO3)c(C#N)cc2c(=O)n3cccc(C)c3nc21 | i | 1.4 | 1 | 7% | 7 | 13
CCOC(=O)c1cncc(NC(=O)c2ccccc2)c1 | + | 0.61 | 1 | 20% | 8 | 16
CCCCOc1ccc(CN2CCC(O)CC2)cc1 | i | 1.1 | 1.1 | 17% | 41* | 9
